# Assay results: PubChem BioAssay
# Calls of active or inactive are those of the source. Rule as the data show it, unless noted: active = inhibition above about 80%; inactive = the rest.
# Assays:
# [1] = growth inhibition, single agent or in combination, cell-based, chromothripsis tumors, cisplatin or BGB combos (AID 1671449); conditions: LFS_MB_P medulloblastoma cells;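 also: cells exposed for 96 hours; 0% = vehicle DMSO and 100% = killing by high DMSO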
# [2] = growth inhibition, single agent and combos, cell-based, chromothripsis tumors, cisplatin or BGB combos (AID 1671450); conditions: HDN33 neuroblastoma cells, stronger effect = higher value;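 also: cells exposed to compound for four days; 0% = vehicle DMSO and 100% = cell killing by high DMSO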
# [3] = growth inhibition, single agents and combos, ICB984, cell-based, cisplatin or BGB combos, synergistic combos for chromothripsis tumors (AID 1671451; call rule not given here;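 also: cells exposed for 96 hours before readout; 0% = vehicle DMSO and 100% = killing by high DMSO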); conditions: ICB984 medulloblastoma cells, drug combinations, stronger effect = higher value
# [4] = growth inhibition, single agents and combos, LFS_MB_1R, cell-based, cisplatin or BGB combos, synergistic combos for chromothripsis tumors (AID 1671452); conditions: LFS_MB_1R medulloblastoma cells, stronger effect = higher value;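 also: cells exposed for 96 hours before readout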
# [5] = growth inhibition, single agents and combos, HTB85, cell-based, BGB or cisplatin IC20 combos, synergistic combos for chromothripsis tumors (AID 1671453); conditions: HTB85 osteosarcoma cells, drug combinations, stronger effect = higher value;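 also: cells exposed for 96 hours before readout; 0% = vehicle DMSO and 100% = high DMSO killing control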
# [6] = growth inhibition, single agents and combos, CRL2098, cell-based, BGB or cisplatin IC20 combos, synergistic combos for chromothripsis tumors (AID 1671454); conditions: CRL2098 osteosarcoma cells, drug combinations, stronger effect = higher value;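 also: cells exposed for 96 h before readout; 0% = vehicle DMSO and 100% = killing by high DMSO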
# [7] = growth inhibition, single agents and combos, HD-MB03, cell-based, BGB or cisplatin IC20 combos, synergistic combos for chromothripsis tumors (AID 1671455; in the data active = inhibition above about 83%;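 also: 0% = vehicle DMSO and 100% = high DMSO as cytotoxic control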); conditions: HD-MB03 medulloblastoma cells, stronger effect = higher value
# [8] = growth inhibition, single agents and combos, UWB1.289, cell-based, BGB or cisplatin combos, synergistic combos for chromothripsis tumors (AID 1671456); conditions: UWB1.289 ovarian carcinoma cells, stronger effect = higher value;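 also: cells exposed to compound for four days; 0% = vehicle DMSO and 100% = killing by high DMSO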
# [9] = growth inhibition, single agents and combos, LFS_MB_2R, cell-based, cisplatin combos, synergistic combos for chromothripsis tumors (AID 1671457); conditions: LFS_MB_2R medulloblastoma cells, stronger effect = higher value;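 also: cells exposed to compound for four days before readout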
# [10] = growth inhibition, MDA-MB-436, cell-based, BGB or cisplatin combos, synergistic combos for chromothripsis tumors (AID 1671458; call rule not given here;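 also: cells exposed for 96 hours; 0% = vehicle DMSO and 100% = killing by high DMSO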); conditions: MDA-MB-436 breast carcinoma growth inhibition, drug combinations, stronger effect = higher value
# [11] = UWB1.289_BRCA1 ovarian cancer growth, cell-based, BGB or cisplatin combinations (AID 1671459); conditions: UWB1.289 BRCA1 ovarian carcinoma, drug combinations, stronger effect = higher value
# [12] = drug combination toxicity in non-malignant astrocytes – cell-based, BGB or cisplatin IC20 combos, cytotoxicity control for chromothriptic childhood tumor combination screen (AID 1671460); conditions: Human astrocytes, viability inhibition, drug combinations, at 0.5 µM, stronger effect = higher value;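 also: cells exposed to compounds for 96 hours before viability readout; 0% = vehicle and 100% = killing control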
# [13] = BT084 cell growth, single and combined drugs, ICGC_MB145, cisplatin and BGB IC40 combos (AID 1671461); conditions: BT084 medulloblastoma cells, drug combinations, stronger effect = higher value;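 also: cells exposed to drugs for 96 hours; 0% = vehicle DMSO and 100% = high DMSO full killing control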
# [14] = RCMB18 cell growth, single agent and combined, cisplatin and BGB IC40 combos (AID 1671462); conditions: RCMB18 medulloblastoma cells, stronger effect = higher value;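 also: cells exposed to compound for four days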
# [15] = CRL1545 cell growth, single agent and combined, cisplatin and BGB IC20 combos (AID 1671464); conditions: CRL1545 osteosarcoma cells, stronger effect = higher value;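 also: cells exposed to compound for 96 hours before readout; 0% = vehicle DMSO and 100% = high DMSO killing control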
# [16] = measured here: combination with BGB IC40, at 0.05 µM
# [17] = measured here: with BGB IC20 combination, at 0.5 µM
# [18] = measured here: with cisplatin IC20 combination, at 0.5 µM
# [19] = measured here: combination with cisplatin, at 0.5 µM
# [20] = measured here: combination with cisplatin, at 5 µM
smiles,measurement,setting,value
NC(=O)c1ncn(C2OC(CO)C(O)C2O)c1O (stereo not drawn),inhibition,"[1]; at 0.5 µM, stronger effect = higher value",-12.6% (inactive)
same,inhibition,"[1]; measured here: combination with BGB IC20, at 0.005 µM",-7.32%
same,inhibition,"[1]; measured here: combination with BGB IC40, at 0.005 µM",-2.51%
same,inhibition,[1]; [16],-10.8%
same,inhibition,"[1]; measured here: combination with cisplatin, at 0.5 µM, stronger effect = higher value",-6.4%
same,inhibition,"[1]; measured here: combination with cisplatin, at 5 µM, stronger effect = higher value",-30%
same,inhibition,"[2]; BGB combo, at 5 µM",5.04%
same,inhibition,[2]; at 0.5 µM,6.65% (inactive)
same,inhibition,"[2]; cisplatin combo, at 5 µM",-12.8%
same,inhibition,[2]; [17],16.7%
same,inhibition,[2]; [18],12.5%
same,inhibition,"[2]; single agent, at 5 µM",-11%
same,inhibition,"[3]; BGB IC20 combo, at 0.005 µM",6.56%
same,inhibition,"[3]; BGB IC40 combo, at 0.005 µM",-22.2%
same,inhibition,"[3]; BGB IC40 combo, at 0.05 µM",-25%
same,inhibition,[3]; at 0.5 µM,-19.3% (inactive)
same,inhibition,"[3]; cisplatin combo, at 0.05 µM",-25%
same,inhibition,"[3]; cisplatin combo, at 0.5 µM",-21.3%
same,inhibition,"[3]; cisplatin combo, at 5 µM",9.18%
same,inhibition,"[3]; measured here: 5 uM single agent, at 5 µM",-10.8%
same,inhibition,[4]; at 0.5 µM,-1.69% (inactive)
same,inhibition,[4]; [16],11.9%
same,inhibition,[4]; [19],14.5%
same,inhibition,[4]; [20],1.36%
same,inhibition,[5]; at 0.5 µM,-21.2% (inactive)
same,inhibition,"[5]; measured here: with BGB IC20, at 0.5 µM",-45.8%
same,inhibition,"[5]; measured here: with BGB IC20, at 5 µM",-14%
same,inhibition,"[5]; measured here: with cisplatin IC20, at 0.5 µM",-13.3%
same,inhibition,"[5]; measured here: with cisplatin IC20, at 5 µM",26.5%
same,inhibition,"[5]; single agent, at 5 µM",4.97%
same,inhibition,[6]; at 0.5 µM,-22.6% (inactive)
same,inhibition,"[6]; measured here: combination with BGB at IC20, at 0.5 µM",-31.9%
same,inhibition,"[6]; measured here: combination with cisplatin at IC20, at 0.5 µM",-21.8%
same,inhibition,[7]; at 0.5 µM,-5.96% (inactive)
same,inhibition,"[7]; measured here: combo with BGB at IC20, at 0.5 µM",-11.6%
same,inhibition,"[7]; measured here: combo with cisplatin at IC20, at 0.5 µM",0.212%
same,inhibition,[8]; at 0.5 µM,2.16% (inactive)
same,inhibition,"[8]; measured here: inhibition with BGB combination, at 0.05 µM",-15.4%
same,inhibition,"[8]; measured here: inhibition with cisplatin combination, at 0.05 µM",-3.17%
same,inhibition,[9]; at 0.5 µM,-17.9% (inactive)
same,inhibition,[9]; [19],-10.4%
same,inhibition,[9]; [20],-9.64%
same,inhibition,[10]; at 0.5 µM,-15.6% (inactive)
same,inhibition,"[10]; measured here: BGB combination, at 0.5 µM",-16%
same,inhibition,"[10]; measured here: BGB combination, at 5 µM",-1.99%
same,inhibition,"[10]; measured here: cisplatin combination, at 0.5 µM",-28.5%
same,inhibition,"[10]; measured here: cisplatin combination, at 5 µM",-10.8%
same,inhibition,"[11]; BGB combination, concentration series, at 5 µM",5.96%
same,inhibition,[11]; at 0.5 µM,2.34% (inactive)
same,inhibition,"[11]; cisplatin combination, concentration series, at 5 µM",12.4%
same,inhibition,[12],-5.39% (inactive)
same,inhibition,[12]; measured here: combo with BGB IC20,-5.58%
same,inhibition,[12]; measured here: combo with cisplatin IC20,-13.5%
same,inhibition,[13]; at 0.5 µM,-0.897% (inactive)
same,inhibition,"[13]; cisplatin combination, at 0.5 µM",6.23%
same,inhibition,"[13]; cisplatin combination, at 5 µM",-20.7%
same,inhibition,"[13]; measured here: BGB IC40 combination 0.05 uM, at 0.05 µM",5.17%
same,inhibition,"[13]; single agent, at 5 µM",-12.6%
same,inhibition,[14]; at 0.5 µM,-9.69% (inactive)
same,inhibition,"[14]; cisplatin combo, at 5 µM",0.143%
same,inhibition,"[14]; measured here: BGB IC40 combination, at 0.05 µM",-17.2%
same,inhibition,[14]; [19],9.55%
same,inhibition,"[14]; single agent, at 5 µM",-31.2%
same,inhibition,[15]; at 0.5 µM,-13.2% (inactive)
same,inhibition,[15]; [17],2.45%
same,inhibition,[15]; [18],-21%
same,inhibition,"[15]; single agent, at 0.05 µM",13%
same,inhibition,"[15]; single agent, at 5 µM",22.2%
